{"source": "the supplement of paper PMC4466140", "data": [{"target": "ScBbc1", "experiment": "SPOT peptide array binding signal intensity (averaged, normalized) (arbitrary units (background-subtracted, floor 0; scale differs between SH3 domains)); higher = stronger binding of the SH3 domain to the peptide", "description": "(§1)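 GST-tagged SH3 domains from S. cerevisiae (Sc), A. gossypii (Ag), C. albicans (Ca) and S. pombe (Sp) were incubated at 10 ug/ml overnight at 4 C on cellulose SPOT membranes carrying 292 synthetic 15-mer peptides mined from the S. cerevisiae proteome (cysteines replaced by serines). Binding was detected with anti-GST antibody, HRP secondary and chemiluminescence, quantified with Genespotter, and reported as normalized spot intensities averaged over biological replicates.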", "values": [{"binder": "RSKRLFPVRPMATAH", "SPOT peptide array binding signal intensity": 10}]}, {"target": "ScBem1-D1", "experiment": "SPOT peptide array binding signal intensity (averaged, normalized) (arbitrary units (background-subtracted, floor 0; scale differs between SH3 domains)); higher = stronger binding of the SH3 domain to the peptide", "description": "as §1", "values": [{"binder": "RSKRLFPVRPMATAH", "SPOT peptide array binding signal intensity": 5}]}, {"target": "ScBzz1-D1", "experiment": "SPOT peptide array binding signal intensity (averaged, normalized) (arbitrary units (background-subtracted, floor 0; scale differs between SH3 domains)); higher = stronger binding of the SH3 domain to the peptide", "description": "as §1", "values": [{"binder": "RSKRLFPVRPMATAH", "SPOT peptide array binding signal intensity": 1.5}]}, {"target": "ScBzz1-D2", "experiment": "SPOT peptide array binding signal intensity (averaged, normalized) (arbitrary units (background-subtracted, floor 0; scale differs between SH3 domains)); higher = stronger binding of the SH3 domain to the peptide", "description": "as §1", "values": [{"binder": "RSKRLFPVRPMATAH", "SPOT peptide array binding signal intensity": 2}]}, {"target": "ScCyk3", "experiment": "SPOT peptide array binding signal intensity (averaged, normalized) (arbitrary units (background-subtracted, floor 0; scale differs between SH3 domains)); higher = stronger binding of the SH3 domain to the peptide", "description": "as §1", "values": [{"binder": "RSKRLFPVRPMATAH", "SPOT peptide array binding signal intensity": 216}]}, {"target": "ScFus1", "experiment": "SPOT peptide array binding signal intensity (averaged, normalized) (arbitrary units (background-subtracted, floor 0; scale differs between SH3 domains)); higher = stronger binding of the SH3 domain to the peptide", "description": "as §1", "values": [{"binder": "RSKRLFPVRPMATAH", "SPOT peptide array binding signal intensity": 255}]}, {"target": "ScHof1", "experiment": "SPOT peptide array binding signal intensity (averaged, normalized) (arbitrary units (background-subtracted, floor 0; scale differs between SH3 domains)); higher = stronger binding of the SH3 domain to the peptide", "description": "as §1", "values": [{"binder": "RSKRLFPVRPMATAH", "SPOT peptide array binding signal intensity": 1}]}, {"target": "ScHse1", "experiment": "SPOT peptide array binding signal intensity (averaged, normalized) (arbitrary units (background-subtracted, floor 0; scale differs between SH3 domains)); higher = stronger binding of the SH3 domain to the peptide", "description": "as §1", "values": [{"binder": "RSKRLFPVRPMATAH", "SPOT peptide array binding signal intensity": 998}]}, {"target": "ScLsb1", "experiment": "SPOT peptide array binding signal intensity (averaged, normalized) (arbitrary units (background-subtracted, floor 0; scale differs between SH3 domains)); higher = stronger binding of the SH3 domain to the peptide", "description": "as §1", "values": [{"binder": "RSKRLFPVRPMATAH", "SPOT peptide array binding signal intensity": 14.5}]}, {"target": "ScLsb2", "experiment": "SPOT peptide array binding signal intensity (averaged, normalized) (arbitrary units (background-subtracted, floor 0; scale differs between SH3 domains)); higher = stronger binding of the SH3 domain to the peptide", "description": "as §1", "values": [{"binder": "RSKRLFPVRPMATAH", "SPOT peptide array binding signal intensity": "≤ 0"}]}, {"target": "ScLsb3", "experiment": "SPOT peptide array binding signal intensity (averaged, normalized) (arbitrary units (background-subtracted, floor 0; scale differs between SH3 domains)); higher = stronger binding of the SH3 domain to the peptide", "description": "as §1", "values": [{"binder": "RSKRLFPVRPMATAH", "SPOT peptide array binding signal intensity": 1050}]}, {"target": "ScLsb4", "experiment": "SPOT peptide array binding signal intensity (averaged, normalized) (arbitrary units (background-subtracted, floor 0; scale differs between SH3 domains)); higher = stronger binding of the SH3 domain to the peptide", "description": "as §1", "values": [{"binder": "RSKRLFPVRPMATAH", "SPOT peptide array binding signal intensity": 32.5}]}, {"target": "ScMyo3", "experiment": "SPOT peptide array binding signal intensity (averaged, normalized) (arbitrary units (background-subtracted, floor 0; scale differs between SH3 domains)); higher = stronger binding of the SH3 domain to the peptide", "description": "as §1", "values": [{"binder": "RSKRLFPVRPMATAH", "SPOT peptide array binding signal intensity": 5.5}]}, {"target": "ScMyo5", "experiment": "SPOT peptide array binding signal intensity (averaged, normalized) (arbitrary units (background-subtracted, floor 0; scale differs between SH3 domains)); higher = stronger binding of the SH3 domain to the peptide", "description": "as §1", "values": [{"binder": "RSKRLFPVRPMATAH", "SPOT peptide array binding signal intensity": 3}]}, {"target": "ScNbp2", "experiment": "SPOT peptide array binding signal intensity (averaged, normalized) (arbitrary units (background-subtracted, floor 0; scale differs between SH3 domains)); higher = stronger binding of the SH3 domain to the peptide", "description": "as §1", "values": [{"binder": "RSKRLFPVRPMATAH", "SPOT peptide array binding signal intensity": 384}]}, {"target": "ScPex13", "experiment": "SPOT peptide array binding signal intensity (averaged, normalized) (arbitrary units (background-subtracted, floor 0; scale differs between SH3 domains)); higher = stronger binding of the SH3 domain to the peptide", "description": "as §1", "values": [{"binder": "RSKRLFPVRPMATAH", "SPOT peptide array binding signal intensity": 3.5}]}, {"target": "ScRvs167", "experiment": "SPOT peptide array binding signal intensity (averaged, normalized) (arbitrary units (background-subtracted, floor 0; scale differs between SH3 domains)); higher = stronger binding of the SH3 domain to the peptide", "description": "as §1", "values": [{"binder": "RSKRLFPVRPMATAH", "SPOT peptide array binding signal intensity": 256}]}, {"target": "ScSho1", "experiment": "SPOT peptide array binding signal intensity (averaged, normalized) (arbitrary units (background-subtracted, floor 0; scale differs between SH3 domains)); higher = stronger binding of the SH3 domain to the peptide", "description": "as §1", "values": [{"binder": "RSKRLFPVRPMATAH", "SPOT peptide array binding signal intensity": 661}]}, {"target": "ScSla1-D1-D2", "experiment": "SPOT peptide array binding signal intensity (averaged, normalized) (arbitrary units (background-subtracted, floor 0; scale differs between SH3 domains)); higher = stronger binding of the SH3 domain to the peptide", "description": "as §1", "values": [{"binder": "RSKRLFPVRPMATAH", "SPOT peptide array binding signal intensity": 212}]}, {"target": "ScSla1-D3", "experiment": "SPOT peptide array binding signal intensity (averaged, normalized) (arbitrary units (background-subtracted, floor 0; scale differs between SH3 domains)); higher = stronger binding of the SH3 domain to the peptide", "description": "as §1", "values": [{"binder": "RSKRLFPVRPMATAH", "SPOT peptide array binding signal intensity": 34}]}, {"target": "SpAbp1-D1", "experiment": "SPOT peptide array binding signal intensity (averaged, normalized) (arbitrary units (background-subtracted, floor 0; scale differs between SH3 domains)); higher = stronger binding of the SH3 domain to the peptide", "description": "as §1", "values": [{"binder": "RSKRLFPVRPMATAH", "SPOT peptide array binding signal intensity": 118}]}, {"target": "SpBbc1", "experiment": "SPOT peptide array binding signal intensity (averaged, normalized) (arbitrary units (background-subtracted, floor 0; scale differs between SH3 domains)); higher = stronger binding of the SH3 domain to the peptide", "description": "as §1", "values": [{"binder": "RSKRLFPVRPMATAH", "SPOT peptide array binding signal intensity": "≤ 0"}]}, {"target": "SpBzz1-D1", "experiment": "SPOT peptide array binding signal intensity (averaged, normalized) (arbitrary units (background-subtracted, floor 0; scale differs between SH3 domains)); higher = stronger binding of the SH3 domain to the peptide", "description": "as §1", "values": [{"binder": "RSKRLFPVRPMATAH", "SPOT peptide array binding signal intensity": 142}]}, {"target": "SpBzz1-D2", "experiment": "SPOT peptide array binding signal intensity (averaged, normalized) (arbitrary units (background-subtracted, floor 0; scale differs between SH3 domains)); higher = stronger binding of the SH3 domain to the peptide", "description": "as §1", "values": [{"binder": "RSKRLFPVRPMATAH", "SPOT peptide array binding signal intensity": 0.5}]}, {"target": "SpCyk3", "experiment": "SPOT peptide array binding signal intensity (averaged, normalized) (arbitrary units (background-subtracted, floor 0; scale differs between SH3 domains)); higher = stronger binding of the SH3 domain to the peptide", "description": "as §1", "values": [{"binder": "RSKRLFPVRPMATAH", "SPOT peptide array binding signal intensity": 5.5}]}, {"target": "SpHof1", "experiment": "SPOT peptide array binding signal intensity (averaged, normalized) (arbitrary units (background-subtracted, floor 0; scale differs between SH3 domains)); higher = stronger binding of the SH3 domain to the peptide", "description": "as §1", "values": [{"binder": "RSKRLFPVRPMATAH", "SPOT peptide array binding signal intensity": 99.2}]}, {"target": "SpHof1-2", "experiment": "SPOT peptide array binding signal intensity (averaged, normalized) (arbitrary units (background-subtracted, floor 0; scale differs between SH3 domains)); higher = stronger binding of the SH3 domain to the peptide", "description": "as §1", "values": [{"binder": "RSKRLFPVRPMATAH", "SPOT peptide array binding signal intensity": 5.5}]}, {"target": "SpHof1-3", "experiment": "SPOT peptide array binding signal intensity (averaged, normalized) (arbitrary units (background-subtracted, floor 0; scale differs between SH3 domains)); higher = stronger binding of the SH3 domain to the peptide", "description": "as §1", "values": [{"binder": "RSKRLFPVRPMATAH", "SPOT peptide array binding signal intensity": 550}]}, {"target": "SpHse1", "experiment": "SPOT peptide array binding signal intensity (averaged, normalized) (arbitrary units (background-subtracted, floor 0; scale differs between SH3 domains)); higher = stronger binding of the SH3 domain to the peptide", "description": "as §1", "values": [{"binder": "RSKRLFPVRPMATAH", "SPOT peptide array binding signal intensity": 350}]}, {"target": "SpLsb1", "experiment": "SPOT peptide array binding signal intensity (averaged, normalized) (arbitrary units (background-subtracted, floor 0; scale differs between SH3 domains)); higher = stronger binding of the SH3 domain to the peptide", "description": "as §1", "values": [{"binder": "RSKRLFPVRPMATAH", "SPOT peptide array binding signal intensity": 3}]}, {"target": "SpLsb4", "experiment": "SPOT peptide array binding signal intensity (averaged, normalized) (arbitrary units (background-subtracted, floor 0; scale differs between SH3 domains)); higher = stronger binding of the SH3 domain to the peptide", "description": "as §1", "values": [{"binder": "RSKRLFPVRPMATAH", "SPOT peptide array binding signal intensity": 624}]}, {"target": "SpMyo1", "experiment": "SPOT peptide array binding signal intensity (averaged, normalized) (arbitrary units (background-subtracted, floor 0; scale differs between SH3 domains)); higher = stronger binding of the SH3 domain to the peptide", "description": "as §1", "values": [{"binder": "RSKRLFPVRPMATAH", "SPOT peptide array binding signal intensity": 1}]}, {"target": "SpNbp2", "experiment": "SPOT peptide array binding signal intensity (averaged, normalized) (arbitrary units (background-subtracted, floor 0; scale differs between SH3 domains)); higher = stronger binding of the SH3 domain to the peptide", "description": "as §1", "values": [{"binder": "RSKRLFPVRPMATAH", "SPOT peptide array binding signal intensity": 235}]}, {"target": "SpPex13", "experiment": "SPOT peptide array binding signal intensity (averaged, normalized) (arbitrary units (background-subtracted, floor 0; scale differs between SH3 domains)); higher = stronger binding of the SH3 domain to the peptide", "description": "as §1", "values": [{"binder": "RSKRLFPVRPMATAH", "SPOT peptide array binding signal intensity": 11}]}, {"target": "SpRvs167", "experiment": "SPOT peptide array binding signal intensity (averaged, normalized) (arbitrary units (background-subtracted, floor 0; scale differs between SH3 domains)); higher = stronger binding of the SH3 domain to the peptide", "description": "as §1", "values": [{"binder": "RSKRLFPVRPMATAH", "SPOT peptide array binding signal intensity": 52.2}]}, {"target": "SpSla1-D1-D2", "experiment": "SPOT peptide array binding signal intensity (averaged, normalized) (arbitrary units (background-subtracted, floor 0; scale differs between SH3 domains)); higher = stronger binding of the SH3 domain to the peptide", "description": "as §1", "values": [{"binder": "RSKRLFPVRPMATAH", "SPOT peptide array binding signal intensity": 1}]}, {"target": "SpSla1-D3", "experiment": "SPOT peptide array binding signal intensity (averaged, normalized) (arbitrary units (background-subtracted, floor 0; scale differs between SH3 domains)); higher = stronger binding of the SH3 domain to the peptide", "description": "as §1", "values": [{"binder": "RSKRLFPVRPMATAH", "SPOT peptide array binding signal intensity": 13}]}]}
